# Measured values as given in PubChem BioAssay (Tox21).
# Records with an inconclusive call do not appear. A number with no mark means an inactive call. Calls come from the whole dose curve; as a rule, active = well fitted activation curve with a large enough effect in the signal ratio in the repeat runs (not every such curve was filed as active); inconclusive = weak or mixed curves; inactive = flat fitted curve, though single readings scatter; the % refers to the signal ratio.
# Assay: qHTS assay to identify small molecule agonists of the hypoxia (HIF-1) signaling pathway (AID 1224846)
# Conditions: HRE-bla ME-180 cells, beta-lactamase ratio, 17 h; series mostly up to 76.8 µM; activation: at the top concentration
# Text: U.S. Tox21 Program National Center for Advancing Translational Sciences [NCATS] NIH Chemical Genomics Center [NCGC] U.S. Environmental Protection Agency [EPA] National Institutes of Environmental Health Sciences [NIEHS] National Toxicology Program [NTP] U.S. Food and Drug Administration [FDA] Tox21 Assay Overview: Hypoxia-inducible factor-1 (HIF-1) is the major hypoxia-regulated transcription factor that controls cellular responses to low oxygen concentration. HIF-1 is composed of two subunits: hypoxia responsive HIF-1-alpha and constitutively expressed HIF-1-beta, which is also known as aryl hydrocarbon receptor nuclear translocator. During hypoxic conditions, HIF-1-alpha heterodimerizes with HIF-1-beta and translocates into the nucleus where the HIF-1 complex binds to the hypoxia-response element (HRE) and activates expression of target genes such as VEGF (vascular endothelial growth factor). The HIF-1 pathway is essential to normal growth and development, and is involved in the pathophysiology of cancer, inflammation, and ischemia. Using a beta-lactamase reporter-gene under control of the hypoxia response element, a cell-based assay [CellSensor(TM) HRE-bla ME-180 from Life Technologies, Carlsbad, CA] was used to measure hypoxia-induced signaling. Tox21 10K library compounds were measured for their ability to induce the reporter gene activity.
# Tox21 Assay Protocol Summary: HRE-bla ME-180 cells were dispensed at 2,000 cells per well in 6 uL of assay medium containing 0.5% dialyzed FBS into black wall/clear-bottom 1536-well plates using a Multidrop Combi (Thermo Scientific, Waltham, MA) dispenser. After the assay plates were incubated at 37C and 5% CO2 for 5 hrs, 23 nL of compounds dissolved in DMSO, positive controls or DMSO only was transferred to each well of the assay plate using a Pintool station (Kalypsys, San Diego, CA). The assay plates were incubated at 37C and 5% CO2 for 17 hrs. One uL of LiveBLAzerTM B/G FRET substrate (CCF4-AM) (Life Technologies) was added to each well using a Flying Reagent Dispenser (Aurora Discovery, San Diego, CA).
# % is set by controls: 0 for no effect and ±100 for the full control effect.
row,SMILES,activation
1,O=C(NC(=O)c1c(F)cccc1F)Nc1cc(Cl)c(F)c(Cl)c1F,-0.272%
2,CN(C)C1CCCCC1,-0.435%
3,CCC1(CC)C(=O)C=CNC1=O,0.121% [at 35.5 µM]
4,CCNc1nc(NCC)nc(SC)n1,0.588%
5,Oc1ccc(Cc2ccc(O)cc2)cc1,-0.384%
6,O=C(Cl)c1ccccc1,-0.679%
7,ClC(Cl)(Cl)Cl,-0.109%
8,COP(=O)(O)OC,-0.991%
9,CC(C)(N)Cc1ccccc1Cl,0.113% [at 35.5 µM]
10,OP(O)c1ccccc1,-0.613%
11,CC(C)(O)C(Cl)(Cl)Cl,-0.5% [at 35.5 µM]
12,c1ccc2c(c1)CCNC2,0.282%
13,CCN(CCO)CCO,-0.675%
14,CCOP(=S)(OCC)SCCl,1.06%
15,CCOC(=O)CCl,0.101%
16,CCOC(=O)C(SP(=S)(OC)OC)c1ccccc1 (stereo not given),1.26%
17,Cc1ccc(-c2nc3ccc(C)cn3c2CC(=O)N(C)C)cc1,-1.21% [at 35.5 µM]
18,CCSC(=O)Cl,-1.38%
19,CCC(C)(C#N)N=NC(C)(C#N)CC (stereo not given),-0.69%
20,CC(C)(C)NC[C@H](O)c1ccc(O)cc1Cl,-0.834% [at 35.5 µM]

row,SMILES,activation
1,CCCOc1nn(C(=O)NS(=O)(=O)c2ccccc2C(=O)OC)c(=O)n1C,-0.0029%
2,CC(=O)CN(CC(C)=O)N=O,-0.0453%
3,C[C@H]1CCCC(=O)CCC/C=C/c2cc(O)cc(O)c2C(=O)O1,3.4% [at 35.5 µM]
4,NC(=O)OCCCc1ccccc1,-0.171% [at 35.5 µM]
5,ClCCCCl,-1.15%
6,CCN(CCO)CCn1c(Cc2ccccc2)nc2c1c(=O)n(C)c(=O)n2C,0.242% [at 35.5 µM]
7,CC(C)(C)C(=O)C(Cl)Cl,-1.35%
8,O=[N+]([O-])c1cccc(CCl)c1,-0.506%
9,O=c1[nH]c2ccccc2n1C1CCNCC1,-0.397% [at 35.5 µM]
10,CCN[C@@H](C)Cc1cccc(C(F)(F)F)c1,0.224% [at 35.5 µM]
11,C1CN2CCC1CC2,-0.337% [at 35.5 µM]
12,CN(CCO)CCO,-1.18%
13,CCOC(=O)c1ncn2c1CN(C)C(=O)c1c(I)cccc1-2,0.493% [at 35.5 µM]
14,CCOc1cc(OP(=S)(OC)OC)nc(CC)n1,-0.99%
15,c1cncc([C@@H]2CCCCN2)c1,0.228%
16,CCN[C@H](C)Cc1cccc(C(F)(F)F)c1,0.15%
17,O=C(Cl)CCl,-0.269%
18,ClCC1CO1 (stereo not given),0.439%
19,C=C1C[C@@H]2[C@H](CC[C@]3(C)C(=O)CC[C@@H]23)[C@@]2(C)C=CC(=O)C=C12,1.25% [at 35.5 µM]
20,CCOC(=O)NC(C)(C)Cc1ccc(Cl)cc1,-0.376% [at 35.5 µM]
